Assay results reported in PubChem BioAssay (NCATS).
Values joined by “and” are separate entries in the source; they are usually repeats but may differ in a detail not shown here. Equal values may be shown once. Results filed as inconclusive are left out. A call without a number means that no potency is given here. More than one record can exist for a structure, and the calls need not agree. Active and inactive are the calls of the source. Calls come from the whole dose curve; as a rule, active = well fitted curve in the direction sought with a large enough effect; inconclusive = small, poorly fitted or top-dose-only effect, or another doubt; inactive = no such curve, though single readings can be large; an effect the other way counts as inactive or inconclusive.

Key:
[1] = biological target: Nicotinamide N-methyltransferase (Homo sapiens) (UniProt P40261); assay: Confirmatory Screen for Target Class Profiling of Small Molecule Inhibitors of Methyltransferases (AID 1745852); details: MTase-Glo luminescence, SAH detection, recombinant enzyme; measured here: NNMT max response; stronger effect = lower value
[2] = biological target: Phenylethanolamine N-methyltransferase (Homo sapiens) (UniProt P11086); assay: as above; details: MTase-Glo luminescence, SAH detection, recombinant enzyme; measured here: PNMT max response; stronger effect = lower value
[3] = biological target: Glutathione peroxidase 1 (Homo sapiens) (UniProt P07203); assay: Primary qHTS Assay for Inhibitors of Recombinant Selenoprotein Glutathione Peroxidase 1 (GPX1) (AID 1845191); details: recombinant GPX1, GR-coupled NADPH fluorescence, 15 min; series mostly up to 48.8 µM; note: nearly all actives have a fitted effect of over 65% in size; note: potency is the fitted concentration of half-maximal effect
Method in brief: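 NADPH consumption tracked by fluorescence at 340/450 nm between t=0 and t=15 min, room temperature. Final mix: 10 nM GPX1, 100 nM glutathione reductase, 1 mM GSH, 0.5 mM NADPH, 0.5 mM cumene hydroperoxide, 0.01% BSA; 30 min compound–enzyme preincubation.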

[4] = biological target: Phospholipid hydroperoxide glutathione peroxidase GPX4 (Homo sapiens) (UniProt P36969); assay: Primary qHTS Assay for Inhibitors of Recombinant Selenoprotein Glutathione Peroxidase 4 (GPX4) (AID 1845192); details: recombinant GPX4, GR-coupled NADPH fluorescence, 15 min; series mostly up to 50 µM; note: nearly all actives have a fitted effect of over 65% in size; note: potency is the fitted concentration of half-maximal effect
Method in brief: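 NADPH consumption followed by fluorescence at 340/450 nm, t=0 and after 15 min at room temperature. Reaction started with cumene hydroperoxide (0.5 mM final) after 30 min compound–GPX4 preincubation; final 200 nM GPX4, 100 nM GR, 1 mM GSH, 0.5 mM NADPH.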

[5] = Primary fluorescence-based thiol-reactive (MSTI) qHTS assay for identification of artifact compounds. (AID 1845221); details: MSTI thiol-reactivity probe, 1 h; series mostly up to 53.8 µM; note: nearly all actives have a fitted effect of over 65% in size; note: potency is the fitted concentration of half-maximal effect
Method in brief: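 MSTI probe at 4 uM final in 2% DMSO/PBS pH 7.4; compounds, 1 h at room temperature in dark. Fluorescence Ex/Em 525/598 nm, normalised to Acetyl-MSTI and MSTI, fitted to 4-parameter Hill.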

[6] = system: Nanoluciferase (engineered Oplophorus gracilirostris luciferase); assay: Primary Nanoluciferase (NLuc) qHTS assay for identification of artifact compounds. (AID 1845222); details: NLuc-conditioned medium, Nano-Glo luminescence, 5 min; series mostly up to 54.1 µM; note: potency is the fitted concentration of half-maximal effect
Method in brief: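 NLuc from S16 cell medium (1:55) plus test compounds, 15 min, room temperature. Luminescence after Nano-Glo (1:100) addition, 5 min.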

[7] = biological target: Luciferin 4-monooxygenase (Photinus pyralis) (UniProt P08659); assay: Primary firefly luciferase (FLuc) qHTS assay for identification of artifact compounds. (AID 1845220); details: purified firefly luciferase, luminescence, 5 min; series mostly up to 54.1 µM; note: nearly all actives have a fitted effect of over 60% in size
Method in brief: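 FLuc 10 nM; luciferin 10 uM; ATP 10 uM; Tris-acetate pH 7.6, Mg-acetate 10 mM; 15 min RT preincubation; 5 min reaction; luminescence.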

[8] = NCATS anti-infectives library activity on HEK293 viability as a counter-qHTS vs the C. elegans viability qHTS (AID 1745854); details: HEK293 viability counter-screen; series mostly up to 41.8 µM
Method in brief: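 Cytotoxicity counter-screen to a worm viability qHTS: CellTiter-Glo luminescence read 10 min after reagent addition. Compounds (final up to 41.7 uM, a 1:5 dilution series) incubated 24 hr at 37C with 1,500 HEK293 cells per well; digitonin control.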

Phospholipid hydroperoxide glutathione peroxidase GPX4 (Homo sapiens), sequence (P36969 whole entry, looked up): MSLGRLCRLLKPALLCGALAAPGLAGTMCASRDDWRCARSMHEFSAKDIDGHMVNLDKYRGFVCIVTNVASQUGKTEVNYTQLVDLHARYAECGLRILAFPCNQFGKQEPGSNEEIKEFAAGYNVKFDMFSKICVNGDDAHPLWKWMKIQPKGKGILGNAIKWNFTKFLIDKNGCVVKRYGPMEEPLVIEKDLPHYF
Glutathione peroxidase 1 (Homo sapiens), sequence (P07203 whole entry, looked up): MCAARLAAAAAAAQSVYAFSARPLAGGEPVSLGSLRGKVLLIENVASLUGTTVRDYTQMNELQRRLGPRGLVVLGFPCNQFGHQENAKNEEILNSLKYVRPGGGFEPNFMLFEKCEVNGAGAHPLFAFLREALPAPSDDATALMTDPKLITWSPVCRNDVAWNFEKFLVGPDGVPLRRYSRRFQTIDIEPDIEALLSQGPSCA
Nicotinamide N-methyltransferase (Homo sapiens), sequence (P40261 whole entry, looked up): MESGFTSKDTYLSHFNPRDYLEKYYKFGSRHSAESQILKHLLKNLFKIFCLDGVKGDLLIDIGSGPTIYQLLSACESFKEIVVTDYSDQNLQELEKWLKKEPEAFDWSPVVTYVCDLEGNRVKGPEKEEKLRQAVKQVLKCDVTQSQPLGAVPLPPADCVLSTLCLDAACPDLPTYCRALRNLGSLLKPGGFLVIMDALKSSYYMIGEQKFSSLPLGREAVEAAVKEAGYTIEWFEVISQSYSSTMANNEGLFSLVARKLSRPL
Phenylethanolamine N-methyltransferase (Homo sapiens), sequence (P11086 whole entry, looked up): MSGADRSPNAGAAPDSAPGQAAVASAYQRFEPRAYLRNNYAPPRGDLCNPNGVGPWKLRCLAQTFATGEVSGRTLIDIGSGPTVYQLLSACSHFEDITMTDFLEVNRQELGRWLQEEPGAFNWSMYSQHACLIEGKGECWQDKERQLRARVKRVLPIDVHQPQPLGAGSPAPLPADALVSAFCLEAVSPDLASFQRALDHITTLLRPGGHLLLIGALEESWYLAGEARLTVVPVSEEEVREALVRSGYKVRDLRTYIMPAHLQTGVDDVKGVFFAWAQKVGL

Row | SMILES | activity [1] | activity [2] | Potency [3] | Potency [4] | Potency [5] | Potency [6] | Potency [7] | Potency [8]
1 | Nc1ncnc2c1c(-c1cnc3[nH]ccc3c1)nn2C1CCCC1 | -56.1% | -52.4% | inactive | inactive | inactive | inactive |  | 
2 | Cc1c(C)n(Cc2ccc(-c3ccccc3C(=O)O)cc2)c2ccc(C(=O)N[C@@H](C)c3ccc([N+](=O)[O-])cc3)cc12 | -14.9% | -11.9% | inactive | 9.04 µM (active) | inactive | inactive | inactive | 
3 | COc1cc2c(NC3CCN(C(C)C)CC3)nc(C3CCCCC3)nc2cc1OCCCN1CCCC1 | -39.8% | -4.49% | inactive | inactive | inactive | inactive | inactive | 
4 | Nc1ccn([C@@H]2CS[C@H](CO)O2)c(=O)n1 |  |  | inactive | inactive |  |  |  | inactive
5 | N#Cc1c(O)c2c(-c3ccc(-c4ccccc4O)cc3)csc2[nH]c1=O | -31.1% | -7.68% | 12.8 µM (active) and inactive | inactive | inactive |  | inactive | 
6 | NC1(Cc2ccc(Cl)cc2)CCN(c2ncnc3[nH]ccc23)CC1 | -26.7% | -31.7% | inactive | inactive | inactive | inactive | inactive | 
7 | Nc1ccccc1NC(=O)c1ccc(CNc2nccc(-c3cccnc3)n2)cc1 | -33.2% | -7.44% | inactive | inactive | inactive | inactive | inactive | inactive
8 | COCCOc1ccc2c(c1)ncn2-c1ccc2cccc(N3CCC(N)CC3)c2n1 | -9.06% | -17.7% | inactive | inactive | inactive | inactive | inactive | 
9 | C=CC(=O)Nc1cccc(Oc2nc(Nc3ccc(N4CCN(C)CC4)cc3)ncc2Cl)c1 | -51.9% | -14.3% | inactive | inactive | 1890 nM (active) | inactive | inactive | 
10 | O=C(O)C1(Cc2cccc(Nc3nccs3)n2)CCC(Oc2cccc(Cl)c2F)CC1 (stereo not drawn) | -34.5% | -68.7% | inactive | inactive | inactive | inactive | inactive | 
11 | Cc1ccc(C(N)=O)cc1Nc1nccc(-c2cn(C(C)C)c3cnccc23)n1 | -53.8% | -56% | inactive | inactive | inactive | inactive | inactive | 
12 | Nc1nc(NCCNc2ncc(-n3ccnc3)c(-c3ccc(Cl)cc3Cl)n2)ccc1[N+](=O)[O-] | -47.1% | -4.53% | inactive | inactive | inactive | 536 nM (active) | inactive | 
13 | C=CCn1c(=O)c2cnc(Nc3ccc(N4CCN(C)CC4)cc3)nc2n1-c1cccc(C(C)(C)O)n1 | -8.48% | -20.6% | inactive | inactive |  | inactive | inactive | 
14 | Cc1nc(Nc2n[nH]c3c2CN(C(=O)N[C@H](CN(C)C)c2ccccc2)C3(C)C)c2sccc2n1 | -22.7% | -1.08% | inactive | inactive | inactive | inactive | inactive | 
15 | C[C@@H](Oc1cc(-c2cnn(C3CCNCC3)c2)cnc1N)c1c(Cl)ccc(F)c1Cl | -57.8% and -68.4% | -33.1% and -60.2% | inactive | inactive | inactive | inactive | inactive | 
16 | O=C(c1ccc(Nc2nccc(-c3cc4ccccc4s3)n2)cc1)N1CCC(N2CCCC2)CC1 | -19.2% | -17.2% | inactive | inactive | inactive | inactive | inactive | 
17 | CC1(C)CC(=O)c2c(C(F)(F)F)nn(-c3ccc(C(N)=O)c(NC4CCC(OC(=O)CN)CC4)c3)c2C1 (stereo not drawn) | -47.8% | -0.772% | inactive | inactive | inactive | inactive | inactive | 
18 | Cn1c(CNc2ccc(C(=N)N)cc2)nc2cc(C(=O)N(CCC(=O)O)c3ccccn3)ccc21 | -1.22% | -0.426% | inactive | inactive | inactive | inactive | inactive | 
19 | Nc1ncnc2c1c(-c1cccc(OCc3ccccc3)c1)cn2C1CC(CN2CCCC2)C1 (stereo not drawn) | -68.2% | -98.1% | inactive | inactive | inactive | inactive | inactive | 
20 | Nc1nccc(Oc2ccc(NC(=O)c3c[nH]cc(-c4ccc(F)cc4)c3=O)cc2F)c1Cl | -55.9% | -3% | inactive | inactive | inactive | inactive |  | 
21 | CN1CCC(CNc2ccc3ncc(-c4cccc(OC(F)(F)F)c4)n3n2)CC1 | -51.9% | -68.8% |  | 22.7 µM (active) and 14.3 µM (active) | inactive | inactive | inactive | 
22 | CCn1nnc2c(N3CCOCC3)nc(-c3ccc(NC(=O)Nc4ccc(C(=O)N5CCN(C)CC5)cc4)cc3)nc21 | -65.9% | -1.56% | inactive | inactive | inactive | inactive | inactive | 
23 | OCCCNc1cc(-c2ccnc(Nc3cccc(Cl)c3)n2)ccn1 | -65.5% | -82.3% | inactive | inactive | inactive | inactive | inactive | 
